PubChem BioAssay (Tox21)
Where “and” joins values, the source holds several entries; their conditions need not be identical. Identical values can stand only once. Records with an inconclusive call do not appear. Calls of active or inactive are those of the source. Unless noted, calls follow the shape of the dose curve; as a rule, active = well fitted curve in the direction sought with a large enough effect in the repeat runs; inconclusive = weak or mixed curves; inactive = no such curve, though single readings can be large; an effect the other way counts as inactive or inconclusive.

Tests used:
[1] = qHTS assay to test for compound auto fluorescence at 460 nm (blue) in HEK293 cell free culture (AID 720681)
Summary of the method: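 Compounds were added to cell-free DMEM with 10% FBS and fluorescence read directly. The blue channel used 405 nm excitation and 460 nm emission, with triamterene as the reference fluorophore.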

[2] = qHTS assay to test for compound auto fluorescence at 535 nm (green) in HEK293 cell free culture (AID 720682)
Summary of the method: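 Cell-free medium (DMEM, 10% FBS) receives compound or DMSO by pintool. Plate read directly at Ex 485/Em 535 nm. Signal converted to fluorescein equivalency.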

[3] = qHTS assay to test for compound auto fluorescence at 590 nm (red) in HEK293 cell free culture (AID 720683)
Summary of the method: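 Cell-free wells of DMEM with 10% FBS received compound, and intrinsic fluorescence was read at excitation/emission 540/590 nm. Values expressed as equivalence to Rose Bengal sodium.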

[4] = qHTS assay to test for compound auto fluorescence at 590 nm (red) in HepG2 cell free culture (AID 720684)
Summary of the method: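 Compounds are added to culture medium (MEM, 10% FBS) lacking cells, then fluorescence is read at excitation 540 nm, emission 590 nm, with Rose Bengal sodium as the equivalency standard.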

[5] = qHTS assay to test for compound auto fluorescence at 460 nm (blue) in HepG2 cell free culture (AID 720685)
Summary of the method: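 Compound (23 nL) or DMSO pinned into cell-free MEM with 10% FBS; blue fluorescence read at 405/460 nm excitation/emission, expressed as auto-fluorescence equivalency to triamterene.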

[6] = qHTS assay to test for compound auto fluorescence at 535 nm (green) in HepG2 cell free culture (AID 720686)
[7] = qHTS assay to test for compound auto fluorescence at 460 nm (blue) in HepG2 cells (AID 720687)
Summary of the method: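 HepG2 cells in MEM with 10% FBS, attached overnight at 37 C, were exposed to compound or DMSO for 1 hr at 37 C, 5% CO2. Blue fluorescence was read at 405/460 nm, with triamterene as reference fluorophore.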

[8] = target: Glucocorticoid receptor (Homo sapiens) (UniProt P04150); assay: qHTS assay to identify small molecule agonists of the glucocorticoid receptor (GR) signaling pathway (AID 720691; active = well fitted activation curve with a large enough effect in the signal ratio in the repeat runs, not every such curve was filed as active; the % refers to the signal ratio; also: potency is read from the fitted curve at half-maximal effect)
Chain of Glucocorticoid receptor (Homo sapiens) (P04150 whole entry, looked up): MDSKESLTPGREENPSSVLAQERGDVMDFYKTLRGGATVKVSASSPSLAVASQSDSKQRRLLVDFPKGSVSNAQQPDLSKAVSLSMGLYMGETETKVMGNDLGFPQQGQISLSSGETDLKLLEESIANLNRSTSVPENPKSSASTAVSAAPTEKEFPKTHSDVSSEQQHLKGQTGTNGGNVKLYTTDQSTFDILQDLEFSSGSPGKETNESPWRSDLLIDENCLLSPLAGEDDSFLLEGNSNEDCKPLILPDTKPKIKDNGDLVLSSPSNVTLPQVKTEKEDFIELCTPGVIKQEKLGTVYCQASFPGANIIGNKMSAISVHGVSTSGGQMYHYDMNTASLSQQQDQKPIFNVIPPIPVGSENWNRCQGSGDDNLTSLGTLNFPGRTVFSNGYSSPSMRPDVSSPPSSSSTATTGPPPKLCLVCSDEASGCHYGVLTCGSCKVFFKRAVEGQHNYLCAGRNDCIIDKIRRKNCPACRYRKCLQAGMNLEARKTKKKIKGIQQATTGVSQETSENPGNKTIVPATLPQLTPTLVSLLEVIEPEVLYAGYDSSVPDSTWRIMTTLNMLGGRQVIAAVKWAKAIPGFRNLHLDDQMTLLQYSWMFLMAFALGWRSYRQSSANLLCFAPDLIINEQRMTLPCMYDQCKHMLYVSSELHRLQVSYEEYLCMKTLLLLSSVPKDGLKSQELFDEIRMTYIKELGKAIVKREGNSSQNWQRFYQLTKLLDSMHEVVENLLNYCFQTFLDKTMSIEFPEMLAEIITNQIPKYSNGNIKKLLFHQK
Summary of the method: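 Fluorescence intensity from LiveBLAzer B/G FRET substrate (2 h, room temperature) reports beta-lactamase expression driven by the glucocorticoid response element in GR-bla HeLa cells after 18 h compound exposure at 37 C.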

[9] = target: Glucocorticoid receptor (Homo sapiens) (UniProt P04150); assay: qHTS assay to identify small molecule antagonists of the glucocorticoid receptor (GR) signaling pathway (AID 720692; active = well fitted inhibition curve with a large enough effect in the signal ratio in the repeat runs, not every such curve was filed as active; the % refers to the signal ratio)
Summary of the method: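 HeLa GR-bla cells; cmpd + dex 5 nM final, 18 h 37 C; LiveBLAzer B/G FRET substrate 2 h RT; fluorescence intensity read. Antagonist mode, qHTS.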

[10] = qHTS assay to identify small molecule antagonists of the glucocorticoid receptor (GR) signaling pathway - cell viability counter screen (AID 720693); also: nearly all actives have a fitted effect of over 55% in size
[11] = qHTS assay for identifying genotoxic compounds that show differential cytotoxicity against isogenic chicken DT40 cell lines with known DNA damage response pathways - wild type cell line (AID 743012); also: nearly all actives have a fitted effect of over 60% in size
Summary of the method: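 Wild type DT40, 300 cells/well, ~0.5 h settle at 37 C/5% CO2; compounds in DMSO added by pintool; 40 h at 37 C/5% CO2; CellTiter-Glo, 30 min RT; luminescence.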

[12] = qHTS assay for identifying genotoxic compounds that show differential cytotoxicity against isogenic chicken DT40 cell lines with known DNA damage response pathways - Rev3 mutant cell line (AID 743014); also: nearly all actives have a fitted effect of over 55% in size; also: potency is read from the fitted curve at half-maximal effect
[13] = qHTS assay for identifying genotoxic compounds that show differential cytotoxicity against isogenic chicken DT40 cell lines with known DNA damage response pathways - Rad54/Ku70 mutant cell line (AID 743015); also: nearly all actives have a fitted effect of over 60% in size; also: potency is read from the fitted curve at half-maximal effect
[14] = qHTS assay to identify small molecule antagonists of the androgen receptor (AR) signaling pathway - cell viability counter screen (AID 743033; also: nearly all actives have a fitted effect of over 45% in size; also: potency is read from the fitted curve at half-maximal effect)
[15] = qHTS assay to identify small molecule antagonists of the androgen receptor (AR) signaling pathway using the MDA cell line - cell viability counter screen (AID 743041; also: nearly all actives have a fitted effect of over 45% in size)
Summary of the method: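 Same-well cytotoxicity was assessed by CellTiter-Fluor in MDA-kb2 AR-luc cells after 16 h of compound treatment under R1881 agonism.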

[16] = qHTS assay to test for compound auto fluorescence at 535 nm (green) in HEK293 cells (AID 720680)
[17] = target: Androgen receptor (Homo sapiens) (UniProt P10275); assay: qHTS assay to identify small molecule antagonists of the androgen receptor (AR) signaling pathway (AID 743035; active = well fitted inhibition curve with a large enough effect in the signal ratio in the repeat runs, not every such curve was filed as active; the % refers to the signal ratio)
Chain of Androgen receptor (Homo sapiens) (P10275 whole entry, looked up): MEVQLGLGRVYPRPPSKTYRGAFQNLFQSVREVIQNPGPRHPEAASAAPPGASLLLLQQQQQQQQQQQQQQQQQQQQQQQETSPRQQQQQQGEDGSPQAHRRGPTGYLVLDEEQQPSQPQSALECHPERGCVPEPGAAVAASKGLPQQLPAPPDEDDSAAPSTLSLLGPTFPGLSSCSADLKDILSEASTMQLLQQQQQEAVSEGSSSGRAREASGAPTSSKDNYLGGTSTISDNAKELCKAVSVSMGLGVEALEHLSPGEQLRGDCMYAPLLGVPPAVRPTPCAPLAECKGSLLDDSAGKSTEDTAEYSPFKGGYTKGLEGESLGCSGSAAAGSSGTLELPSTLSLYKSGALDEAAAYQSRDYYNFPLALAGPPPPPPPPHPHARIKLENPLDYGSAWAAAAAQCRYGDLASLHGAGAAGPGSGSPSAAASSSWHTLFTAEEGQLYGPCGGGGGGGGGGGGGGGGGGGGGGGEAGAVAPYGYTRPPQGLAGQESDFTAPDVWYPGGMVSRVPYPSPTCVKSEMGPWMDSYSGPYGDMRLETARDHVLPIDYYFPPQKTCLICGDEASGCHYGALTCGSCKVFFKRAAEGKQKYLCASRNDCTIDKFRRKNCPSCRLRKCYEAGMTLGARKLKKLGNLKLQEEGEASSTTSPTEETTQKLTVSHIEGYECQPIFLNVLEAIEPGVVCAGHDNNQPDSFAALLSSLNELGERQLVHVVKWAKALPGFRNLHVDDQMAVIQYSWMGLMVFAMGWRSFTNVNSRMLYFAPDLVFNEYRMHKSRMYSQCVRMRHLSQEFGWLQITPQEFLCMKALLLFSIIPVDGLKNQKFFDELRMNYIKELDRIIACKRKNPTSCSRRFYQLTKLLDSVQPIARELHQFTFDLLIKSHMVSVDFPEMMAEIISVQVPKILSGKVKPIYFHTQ
Summary of the method: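 Fluorescence from a beta-lactamase FRET substrate (LiveBLAzer B/G, 2 h, room temperature) measured inhibition of R1881-stimulated signaling in GeneBLAzer AR-UAS-bla HEK293 cells exposed to compound for 16 h at 37C.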

[18] = target: Androgen receptor (Homo sapiens) (UniProt P10275); assay: qHTS assay to identify small molecule agonists of the androgen receptor (AR) signaling pathway (AID 743036; active = well fitted activation curve with a large enough effect in the signal ratio in the repeat runs, with a control signal flat, not every such curve was filed as active; the % refers to the signal ratio)
Summary of the method: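 AR-bla HEK293 cells, 2,000/well; 4 h preincubation 37C/5% CO2; compound (DMSO) 16 h at 37C; LiveBLAzer B/G FRET substrate 2 h RT; fluorescence intensity read-out.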

[19] = target: Androgen receptor (Homo sapiens) (UniProt P10275); assay: qHTS assay to identify small molecule agonists of the androgen receptor (AR) signaling pathway using the MDA cell line (AID 743040; also: nearly all actives have a fitted effect of over 20% in size)
Summary of the method: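 Human breast carcinoma MDA-kb2 reporter cells (MMTV-luc, AR/GR elements) were treated for 16 h at 37C in 0% CO2 following a 5 h settling period. Signal was quantified by ONE-Glo luminescence.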

[20] = target: Androgen receptor (Homo sapiens) (UniProt P10275); assay: qHTS assay to identify small molecule antagonists of the androgen receptor (AR) signaling pathway using the MDA cell line (AID 743042; also: nearly all actives have a fitted effect of over 55% in size)
Summary of the method: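 MDA-kb2 breast carcinoma cells carrying MMTV-luciferase (AR/GR responsive) were co-treated with compounds and the agonist R1881 for 16 h at 37C. Inhibition read as ONE-Glo luminescence; CellTiter-Fluor fluorescence measured in parallel for cytotoxicity.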
% is scaled to controls: 0 for no effect and ±100 for the full control effect.

CC(=O)c1cccnc1
inactive: Potency [1] | outcome [2] | outcome [3] | outcome [4] | outcome [5] | outcome [6] | outcome [7] | Potency [8] | Potency [9] | Potency [10] | Potency [11] | Potency [12] | Potency [13] | Potency [14] | Potency [15]

O=C(O)c1cccc(C(=O)O)c1C(=O)O
inactive: outcome [16] | Potency [1] | outcome [3] | outcome [5] | outcome [6] | outcome [7] | Potency [8] | Potency [9] | Potency [10] | Potency [11] | Potency [12] | Potency [13] | Potency [14] | Potency [17] | outcome [18] | outcome [19] | Potency [15] | Potency [20]

O=c1[nH]nc(-c2ccc([N+](=O)[O-])o2)o1
active: Potency [12] 19.3 µM
inactive: Potency [1] | outcome [2] | outcome [3] | outcome [4] | outcome [5] | outcome [6] | outcome [7] | Potency [8] | Potency [9] | Potency [10] | Potency [14]

CC(=O)OCC(=O)[C@@]1(O)CC[C@H]2[C@@H]3CCC4=CC(=O)C=C[C@]4(C)[C@@]3(F)[C@@H](O)C[C@@]21C
active: Potency [8] 0.0129 µM
inactive: fluorescence, % of fluorescein [16] -0.0592% [at 18.6 µM] | fluorescence, % of fluorescent control [1] -0.0825% [at 18.6 µM] | fluorescence, % of fluorescent control [3] 0.0194% [at 18.6 µM] | fluorescence, % of Rose Bengal [4] -0.0287% [at 18.6 µM] | fluorescence, % of fluorescent control [5] 0.0112% [at 18.6 µM] | fluorescence, % of fluorescein control [6] -0.0779% [at 18.6 µM] | fluorescence, % of fluorescent control [7] -0.158% [at 18.6 µM] | Potency [10] | Potency [11] | Potency [13] | Potency [14]

CO[C@@H]1[C@@H](O[C@@H]2O[C@H](C)[C@@H](O[C@H]3C[C@@](C)(O)[C@@H](O)[C@H](C)O3)[C@H](N(C)C)[C@H]2O)[C@@H](CC=O)C[C@@H](C)[C@@H](O[C@@H]2CC[C@H](N(C)C)[C@@H](C)O2)/C=C/C=C/C[C@@H](C)OC(=O)C[C@H]1OC(C)=O
active: Potency [12] 6.68 µM | Potency [13] 7.5 µM
inactive: outcome [16] | Potency [1] | outcome [3] | outcome [5] | outcome [7] | Potency [8] | Potency [10] | Potency [14] | Potency [15]

O=C1OC(=O)C2CC=CCC12 (stereo unspecified)
inactive: outcome [16] | Potency [1] | outcome [3] | outcome [4] | outcome [5] | outcome [6] | outcome [7] | Potency [8] | Potency [10] | Potency [12] | Potency [13] | Potency [14]

[O-][n+]1ccc(Cl)cc1
inactive: outcome [16] | Potency [1] | outcome [3] | outcome [4] | outcome [5] | outcome [6] | outcome [7] | Potency [10] | Potency [12] | Potency [13] | Potency [14] | Potency [15]

C/C(=C(\CCO)SS/C(CCO)=C(\C)N(C=O)Cc1cnc(C)nc1N)N(C=O)Cc1cnc(C)nc1N
inactive: outcome [16] | Potency [1] | outcome [3] | outcome [4] | outcome [5] | outcome [6] | outcome [7] | Potency [8] | Potency [9] | Potency [10] | Potency [13] | Potency [14] | Potency [15]

CC(=O)Nc1cccc(N)c1
inactive: outcome [16] | Potency [1] | outcome [2] | outcome [3] | outcome [6] | outcome [7] | Potency [8] | Potency [9] | Potency [10] | Potency [11] | Potency [12] | Potency [13] | Potency [14] | Potency [15]

CC(C)(C)N
inactive: outcome [16] | Potency [1] | outcome [3] | outcome [4] | outcome [5] | outcome [6] | outcome [7] | Potency [8] | Potency [10] | Potency [11] | Potency [12] | Potency [13] | Potency [14] | Potency [15]

CC(C(=O)O)c1ccc(/C=C2\CCCCC2=O)cc1 (stereo unspecified)
inactive: Potency [1] | outcome [2] | outcome [3] | outcome [4] | outcome [5] | outcome [6] | outcome [7] | Potency [8] | Potency [9] | Potency [10] | Potency [12] | Potency [13] | Potency [14] | Potency [15]

COC=O
active: Potency [12] 4.48 µM
inactive: fluorescence, % of fluorescent control [1] -0.168% [at 9.17 µM] | activity change [2] -0.0308% [at 9.17 µM] | fluorescence, % of fluorescent control [3] -0.0562% [at 9.17 µM] | fluorescence, % of fluorescent control [5] -0.142% [at 9.17 µM] | fluorescence, % of fluorescein control [6] -0.0327% [at 9.17 µM] | fluorescence, % of fluorescent control [7] -0.259% [at 9.17 µM] | viability change, negative = cytotoxic [10] -0.963% [at 7.04 µM] | activity change, negative = cytotoxicity [14] -27.8% [at 7.04 µM] | viability change, negative = cytotoxic [15] 12.8% [at 8.47 µM]

O=C1CCCN1CCO
active: Potency [12] 54.5 µM
inactive: Potency [1] | outcome [2] | outcome [3] | outcome [4] | outcome [5] | outcome [6] | outcome [7] | Potency [8] | Potency [9] | Potency [10] | Potency [15]

O=C(OCCOCCOCCOC(=O)c1ccccc1)c1ccccc1
inactive: Potency [1] | outcome [2] | outcome [3] | outcome [4] | outcome [5] | outcome [6] | outcome [7] | Potency [8] | Potency [9] | Potency [10] | Potency [14] | Potency [15]

O=[N+]([O-])c1ccc(Cl)cc1Cl
inactive: Potency [1] | outcome [2] | outcome [3] | outcome [4] | outcome [5] | outcome [6] | outcome [7] | Potency [8] | Potency [10] | Potency [11] | Potency [12] | Potency [13] | Potency [14] | Potency [15]

CCCCCCCCCCCCCCCCN
inactive: Potency [1] | outcome [2] | outcome [3] | outcome [5] | outcome [6] | outcome [7] | Potency [10] | Potency [12] | Potency [13] | Potency [14] | Potency [15]

CCc1c(C)[nH]c2c1C(=O)C(CN1CCOCC1)CC2 (stereo unspecified)
inactive: fluorescence, % of fluorescent control [1] 0.0226% [at 18.6 µM] | activity change [2] 0.141% [at 18.6 µM] | fluorescence, % of fluorescent control [3] 0.113% [at 18.6 µM] | fluorescence, % of Rose Bengal [4] -0.199% [at 18.6 µM] | fluorescence, % of fluorescent control [5] -0.0691% [at 18.6 µM] | fluorescence, % of fluorescent control [7] 0.0012% [at 18.6 µM] | Potency [10] | Potency [12] | Potency [13] | Potency [14] | Potency [15]

CC(C)C[C@H](NC(=O)[C@H](Cc1ccccc1)NC(=O)c1cnccn1)B(O)O
active: Potency [12] 13.3 nM and 9.4 nM | Potency [13] 11.9 nM and 10.6 nM | Potency [14] 0.0076 µM
inactive: Potency [1] | outcome [2] | outcome [3] | outcome [5] | outcome [6] | outcome [7]
